# Assay results reported in ChEMBL document CHEMBL4513216, “Probing the Open Global Health Chemical Diversity Library for Multistage-Active Starting Points for Next-Generation Antimalarials” (ACS Infect Dis, 2020).
# Screen size: about 69,000 compounds; about 8,600 (12%) showed an effect of 50% or more. The sample holds strong results, similar compounds and a random draw of the others, so the mix is not that of the screen.
# System: Plasmodium berghei
# Assay: Screen against P. berghei liver stage (PbLuc), transformed with Luciferase, at 10uM
# Type: functional, HepG2
# Conditions: tested at 10 uM
row,Compound,INHIBITION
1,CCc1nccn1C1CCCN(C(=O)c2csc(C3CC3)n2)C1 (stereo unspecified),-4.16%
2,O=C(c1c[nH]c(=O)[nH]1)N1CCc2ccccc21,90.7%
3,COCCCNc1nccc(-c2c[nH][nH]c2=O)n1,15.2%
4,CC(C(=O)NCc1ccc(N2CCCCC2)nc1)S(C)(=O)=O (stereo unspecified),9.54%
5,CC(C)CCN1CCc2[nH]nc(C(=O)N3CC=CC3)c2C1,50.3%
6,CCCS(=O)(=O)N1CCOC2(COCCN(C(C)=O)C2)C1 (stereo unspecified),60%
7,Cn1cc(-c2nc(C(=O)N3CCCC3Cn3cccn3)cs2)cn1 (stereo unspecified),40.2%
8,COc1cccc(Cl)c1C(C(=O)O)N(C)Cc1c(C)n[nH]c1C (stereo unspecified),57.6%
9,O=C(c1ccco1)N1CCC2(CCC(=O)N2Cc2cccc(F)c2)CC1,-4.27%
10,CCc1ncc2c(n1)CN(C(=O)COC)C2,-7.35%
11,CC(c1ccccc1)N1CCC(NC(=O)CCc2ccsc2)CC1 (stereo unspecified),4.22%
12,CC(=O)N1CCCC1c1nc(N(C)C)ncc1-c1ccccc1 (stereo unspecified),1.62%
13,COc1cc(CCC(=O)N2CCC(c3cc4ncccc4[nH]3)CC2)on1,-26.4%
14,O=C(Cn1ccnc1)N1C[C@@H]2CC[C@H](Oc3cccc(F)c3)[C@@H]2C1,1.5%
15,CN1CC(=O)N(c2cnn(C)c2)CC12CCN(Cc1cccs1)C2 (stereo unspecified),7.31%
16,Cn1cc(CN2CCCC23CCN(C(=O)c2ccncc2)CC3)cn1,36.4%
17,CCCc1cncnc1N1CCC(NCCc2ccc(O)cc2)CC1,49.9%
18,CC(O)c1cccc(N2CCC3(CC2)Nc2ccccc2NC3=O)n1 (stereo unspecified),0.705%
19,CCC(C)NC(=O)CS(=O)(=O)Cc1nc(-c2cccs2)no1 (stereo unspecified),46.4%
20,Cc1nn(C)c2nc(N(CCOc3ccccc3)CC3CCCO3)sc12 (stereo unspecified),85.9%
21,Cn1cnc2c1CCN(Cc1csc(-c3ccccc3F)n1)C2,70.7%
22,CC(C)Oc1cccc(CNC(Cc2ccsc2)c2nccs2)c1 (stereo unspecified),44.3%

row,Compound,INHIBITION
1,COCCN(C)C[C@@H]1CN(C(=O)c2ccc(C)cc2)C[C@@H]1CO,-18.9%
2,CCc1nc(C2CCCN(C(=O)c3c(C)noc3C)C2)no1 (stereo unspecified),45.1%
3,O=C(NC1CCN(CC2CCCC2)C1)N1CCC(OCC2CC2)CC1 (stereo unspecified),39.7%
4,COc1ccc(CN2CCC3(CCCN(C)C3=O)C2)c(OC)c1C (stereo unspecified),5.75%
5,Cn1ncc2cnn(CC(O)COCc3ccccc3Cl)c2c1=O (stereo unspecified),-30.1%
6,CC(C)c1nc(CN2CCCC(Cn3cncn3)C2)cs1 (stereo unspecified),31.2%
7,Cn1cc2ncn(CCCOc3cccnc3)c(=O)c2n1,14.3%
8,O=C(NC1CCC1)[C@@H]1CC[C@@H]2[C@@H](CCN2CCc2ccccc2)O1,42.1%
9,O=C(O)c1c(-c2ccoc2)ncc2c1CCN(C1CCOC1)C2 (stereo unspecified),21.6%
10,CNC(=O)[C@H]1C[C@@H]2CN(C(=O)c3ccsc3)C[C@@H]2N1S(C)(=O)=O,32.2%
11,CC(NC(=O)NCCCN(C)S(C)(=O)=O)c1ccc(F)cc1 (stereo unspecified),58.5%
12,CSc1nccc(N2CCC3(CCCN(CC4CC4)C3)C2)n1 (stereo unspecified),-21.9%
13,CCN(CC1CCOC1)C(=O)c1cc(Cl)c2c(c1)OCO2 (stereo unspecified),56.6%
14,CCC1=NN2C(=N)C(=Cc3cccn3-c3ccc(Br)cc3)C(=O)N=C2S1,65.4%
15,COc1ccc(OC)c(C(O)CNC(=O)Nc2cc(C)nn2C)c1 (stereo unspecified),10.35%
16,CCOCC1CN(Cc2ccc(OC)cc2)Cc2nn(C)cc21 (stereo unspecified),30.7%
17,CCCOc1ccc2c(c1)OCC(CNC1CCc3ncnn3C1)=C2 (stereo unspecified),42.1%
18,COc1ccc(NC(=O)N2CCC(c3nnc[nH]3)CC2)cc1C,37.6%
19,COc1ccc2c(c1)C(=O)NC1(CC2)CCN(Cc2cccnc2)C1 (stereo unspecified),2.1%
20,Cc1cnc2n1CCN(C)C21CCN(C(=O)CC(C)C)CC1,0.547%
21,CCc1cc(NC(=O)C2CCCN(C(=O)c3ccncc3)C2)[nH]n1 (stereo unspecified),8.86%
22,COc1ccc(-c2nnc(CNCCn3cc(C)cn3)o2)cc1,5.7%

row,Compound,INHIBITION
1,CC(C)C(=O)NS(=O)(=O)c1ccc(C#N)cc1C(F)(F)F,-4.94%
2,CC(=O)NCCNC(=O)CN1CCOC(Cn2cc(C)cn2)C1 (stereo unspecified),25.6%
3,c1csc(CN2CCn3c(Cn4cncn4)cnc3C2)n1,45.5%
4,CN(C)C(=O)N1C[C@H]2CCC[C@@]2(COc2ccccn2)C1,-9.67%
5,Cc1nn(CCC(=O)N2CCN(Cc3cnn(C)c3C)CC2)c(C)c1Br,43.4%
6,CCOCCn1c(=O)[nH]c2cc(C(=O)N(C)CCc3cn[nH]c3)ccc21,50.1%
7,CCOc1cc(C=Cc2ncc(C(=O)NC)s2)ccc1OC,72.2%
8,Cc1ccc2c(n1)N(C)CCN(C(=O)NC(C)C)C2,23.6%
9,Cc1nsc(C(=O)NCCc2ccc(Cl)cc2)n1,20.9%
10,O=C(c1ccc2c(c1)CCC2)N1CCC(c2n[nH]c(C3CC3)n2)CC1,-19.6%
11,CCc1cccc(OC2CN(C(=O)[C@@H](N)[C@@H](C)O)C2)c1,62.4%
12,Cc1cc(C(=O)N(C)Cc2cnn(C)c2C)n(C)n1,68.9%
13,CC(NCc1cn(CCC(N)=O)c2ccccc12)c1nncn1C (stereo unspecified),32.7%
14,CC(C)(C)CC(=O)N1CCc2sccc2C1,-46.6%
15,Cc1nn(C)c2cnn(Cc3ccc(C(=O)N4CCCCC4)o3)c12,21.7%
16,CCc1ncnc(N2CCOCC2C(N)=O)c1F (stereo unspecified),-4.95%
17,O=C(Cc1csc(-c2ccccc2Cl)n1)NCc1cccc(C(=O)O)c1,17.1%
18,COc1cc2nc3n(c(=O)c2cc1OC)CCN(C(C)=O)CC3,21%
19,CS(=O)(=O)c1ccc(Cl)c(C(=O)NCCC2=CCCCC2)c1,-19.2%
20,O=C(c1ccoc1)N1CCO[C@]2(CCC[C@H]2COCc2cccnc2)C1,-34.7%
21,N[C@@H]1CC[C@H](C(=O)NCCn2cc(Cl)cn2)C1,60.1%
22,CC(C)N(C)C(=O)C1CCC2(CCNCC2)O1 (stereo unspecified),27.7%

row,Compound,INHIBITION
1,Cc1cnn(CC2CCCN2Cc2nc3ccccc3c(=O)[nH]2)c1 (stereo unspecified),26.4%
2,COCCn1cc(NC(=O)N(CCC(N)=O)Cc2ccccc2)cn1,-1.25%
3,c1ccc2c(c1)ccn2CCCNC1CCOC2(CCOCC2)C1 (stereo unspecified),-27.5%
4,COc1ccc2c(C)c(C(=O)NC3CCOCC3)oc2c1,-104%
5,Cc1nc(C)n(CC2CN(CCOc3ccccc3C#N)CCO2)n1 (stereo unspecified),-15.5%
6,CC(C)N1CCc2nnc(COc3cncnc3)n2CC1,-2.25%
7,Cc1ccc(C(=O)NCCCNS(C)(=O)=O)cc1-n1cccc1,51.3%
8,O=C1CNc2ncnc(Nc3cccc(Cn4cccn4)c3)c2N1,46.1%
9,Cn1cccc1C(=O)N1CCC2(CCCN2c2ncccn2)CC1,-2.41%
10,O=C([C@@H]1C[C@@H]2CCN(Cc3ccoc3)C[C@H]2O1)N1CCCC1,26.7%
11,CCOCC(O)CN1CCN(C(=O)Cc2ccc3c(c2)CCC3)CC1 (stereo unspecified),51.5%
12,COc1ccc(C(=O)N2CCC(Nc3ccc(C)nn3)CC2)cc1,42%
13,CCN(c1ccc(C(=O)NCc2cc[nH]n2)cc1)C(C)C,82.6%
14,Cc1ccc2[nH]c(CN3CC[C@@H](N4CCN(C)CC4)[C@H](O)C3)c(C)c2c1,34%
15,Cc1nc(CN2CCCn3cnc(COC(C)C)c3C2)cs1,66%
16,CC(C)(C)c1cc(NC(=O)CN2CCCC2Cn2cncn2)on1 (stereo unspecified),9.41%
17,O=C(NCCNS(=O)(=O)c1ccc(C(F)(F)F)cc1)c1ccoc1,0.266%
18,CCc1ccc(C(=O)NC(C)c2ccc(S(C)(=O)=O)c(F)c2)o1 (stereo unspecified),6.33%
19,Cc1nc(C(C)C)sc1C(=O)N1CCN(C2CN3CCC2CC3)CC1 (stereo unspecified),-6.91%
20,CC(NC(=O)C1=NN(C)C(=O)CC1)c1ccccc1Cl (stereo unspecified),35.4%
21,O=C(COC1CCCC1)NC(C(=O)Nc1cc[nH]n1)c1ccccc1 (stereo unspecified),62.6%
22,COC[C@@H]1CCC[C@]12CN(S(=O)(=O)c1cccs1)CCO2,54.1%

row,Compound,INHIBITION
1,CN(CCc1ccccc1)C(=O)CN1C(=O)OC[C@@H]1c1ccccc1,36.9%
2,CC(=O)c1ccc(C(=O)N2C[C@H]3CC[C@@H](C2)N(CC2CCC2)C3)s1,-92.2%
3,OCCCN1CCc2[nH]nc(C(c3ccccc3)c3ccccc3)c2C1,18.7%
4,Cc1n[nH]c2nc(-c3cc(Br)ccc3O)cc(C(=O)O)c12,4.82%
5,CNC(=O)[C@@H]1CC[C@@H]2[C@@H](CCN2Cc2cn(C)c3ccccc23)O1,-20.1%
6,Cc1ccc(SCCN(C)C(=O)c2cn(CCN)nn2)cc1,-122%
7,CC(NC(=O)CCC1CCCCC1)c1nnc2n1CCC2 (stereo unspecified),-31.8%
8,c1nnc(Nc2cncc(C3CCCN3)n2)s1 (stereo unspecified),13.285%
9,COCC1CN(S(=O)(=O)c2cccc(F)c2)Cc2nccn2C1 (stereo unspecified),41.2%
10,CC(C(=O)Nc1ncccn1)N1CCc2[nH]nc(C(F)(F)F)c2C1 (stereo unspecified),-17.9%
11,Cc1cc(N2CCOCC2)ccc1NC(C)c1nc(C(C)(C)C)no1 (stereo unspecified),14.9%
12,O=c1ccc2c(n1Cc1cccnc1)CCC(NCc1cccnc1)C2 (stereo unspecified),-2.03%
13,CO[C@@]1(C)C[C@@H](O)C12CCN(C(=O)CCn1c(C)cccc1=O)CC2,46.4%
14,CCc1ocnc1C(=O)N1CCCC(n2nc(C)nc2C)C1 (stereo unspecified),11.715%
15,CC(C)Cn1nnnc1SC(C(=O)NCc1cccnc1)C(C)C (stereo unspecified),16.9%
16,Cc1ccc(OCC2CCCN(CC3CCOCC3)C2)cc1 (stereo unspecified),51.1%
17,O=C(NCc1cccnc1)[C@@H]1C[C@@H]2CCN(c3ncc(F)cn3)C[C@@H]2O1,-9.71%
18,Cc1ccc(C(C)C(=O)N2CCCN(Cc3cscn3)CC2)cc1 (stereo unspecified),15.2%
